An excerpt weighted towards active compounds, which were near 3.5% of everything screened.
GPR151 ag – activators of human GPR151 | activation, % at 11.2 µM | Q8TDV0 | AID 1508602 | PathHunter beta-arrestin GPR151 cells, luminescence | actives 1% (n = 650,000); in the data active = activation above about 4.9%;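 note: 0% = median of compound wells and 100% = cells with positive control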
Target sequence (Q8TDV0 whole entry, looked up): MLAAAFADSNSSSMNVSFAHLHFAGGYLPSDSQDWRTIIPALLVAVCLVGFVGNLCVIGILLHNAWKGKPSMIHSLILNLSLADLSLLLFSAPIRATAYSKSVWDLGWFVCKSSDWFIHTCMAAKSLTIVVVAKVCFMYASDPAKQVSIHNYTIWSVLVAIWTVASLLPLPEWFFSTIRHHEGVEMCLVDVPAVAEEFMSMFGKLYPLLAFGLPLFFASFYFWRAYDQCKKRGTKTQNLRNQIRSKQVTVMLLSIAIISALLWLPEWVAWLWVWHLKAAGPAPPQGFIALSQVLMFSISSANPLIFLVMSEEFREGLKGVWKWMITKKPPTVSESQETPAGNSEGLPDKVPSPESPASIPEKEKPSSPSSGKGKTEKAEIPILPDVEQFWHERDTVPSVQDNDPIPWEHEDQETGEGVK
MITF inh – inhibitors of human MITF. O75030. AlphaScreen MITF homodimerization, bead proximity signal. inhibition, % at 2.6 µM. actives 0.91% (n = 650,000). AID 1259374; in the data active = inhibition above about 50%;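 note: 0% = vehicle wells with protein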
FBW7 activator – activators of human E3 ligase FBW7. normalized activity (activation), % at 26.1 µM. actives 0.13% (n = 650,000). AID 1259310. AlphaScreen FBW7–phospho-cyclin E peptide binding, activator screen; in the data active = normalized activity above about 1.9%;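 note: purified mutant Fbw7 with reduced substrate affinity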
TEAD-YAP inh – TEAD-YAP interaction inhibition; HEK-TIYL cells, TEAD-Gal4/YAP UAS-luciferase luminescence; inhibition, % at 9.12 µM; actives 1.4% (n = 640,000); AID 1259422; in the data active = inhibition above about 32%;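 note: 0% = median of test compound wells and 100% = reference inhibitor wells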
GPR151 conf act – human GPR151 activation, confirmation screen; shares compounds with GPR151 ag; GPR151 PathHunter beta-arrestin cells, luminescence, 90 min; % of EA-reagent control over plate median; activation, % at 11.2 µM; 6,700 tested, under 10 active; AID 1508609;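 active = mean percent activation across replicates above the confirmation screen cutoff of 4.91%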
GPR119 counter – activates human GPR119 in a GPR151 counter-screen; shares compounds with GPR151 ag; GPR119 PathHunter beta-arrestin cells, luminescence, 90 min; 0 = compound-well median, 100 = enzyme-acceptor control; activation, % at 11.2 µM; actives 0.3% (n = 6,700); AID 1508611;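 active = mean percent activation in the counterscreen above 29.09%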;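 note: counterscreen on off-target GPR119 to flag nonselective hits from the GPR151 activator screen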
* hit, by the source's call; nt = no result shown.

SMILES	GPR151 ag	MITF inh	FBW7 activator	TEAD-YAP inh	GPR151 conf act	GPR119 counter
CCOc1ccc(Nc2cc(C)nc3ccc(OC)cc23)cc1	1	11	0	12	nt	nt
CC1=C(C(=O)N2CCOCC2)C(c2ccc(O)c([N+](=O)[O-])c2)C2=C(CC(C)(C)CC2=O)N1 (centres undefined)	0	12	0	5	nt	nt
COc1ccc(-c2nnc3ccc(SCC(=O)Nc4cccc(C)c4)nn23)cc1OC	0	-6	0	-13	nt	nt
COc1ccccc1/C=C1/SC(=Nc2ccccc2)N(c2ccccc2)C1=O	0	14	0	3	nt	nt
CC(C)OC(=O)/C(C#N)=C\c1cccs1	6.0*	-2	0	-5	-1	-9
COc1ccc(OC)c(C2C=C(c3ccc(C)c(C)c3)Nc3ncnn32)c1 (centres undefined)	-1	19	1	-10	nt	nt
COc1cc(/C=C2/N=C(c3ccc(Cl)cc3)OC2=O)cc(Br)c1OC(C)=O	-1	9	0	2	nt	nt
CCn1c2ccccc2c2cc(NC(=O)Cn3cnc4c3c(=O)n(C)c(=O)n4C)ccc21	6.1*	3	0	-4	0	-2
NC(=O)c1nn2c(c1Br)NC(c1ccccc1)CC2C(F)(F)F (centres undefined)	-1	-11	0	2	nt	nt
Cc1ccc(S(=O)(=O)Nc2cc3c4c(oc3cc2C)CCCC4=O)cc1	1	8	0	10	nt	nt
O=C(c1ccccc1)N1CCN(CC2CC3C=CC2C3)CC1 (centres undefined)	0	24	0	-3	nt	nt
CCOc1ccc(C2=NC(c3c(F)cccc3Cl)NC(c3cc(Cl)ccc3O)C2)cc1 (centres undefined)	1	-3	0	9	nt	nt
Cc1ccc(N2C(=O)NC(=O)/C(=C\c3ccco3)C2=O)cc1C	1	5	0	4	nt	nt
CN(Cc1cscn1)Cc1ccc(C(=O)NCC2C3CC4CC(C3)CC2C4)c(=O)[nH]1 (centres undefined)	0	-7	0	-1	nt	nt
Cc1ccc(C(=O)NCc2ccc(Cl)cc2)o1	7.7*	5	0	-7	1	-9
COc1ccc(CCNC(=O)c2sc3ncn(CC(=O)N4CCOCC4)c(=O)c3c2C)cc1OC	-1	16	1	1	nt	nt
CC(C)CNC(=O)C1=CC(c2ccc(F)cc2)=NS(=O)(=O)N1C	7.5*	2	0	-8	0	-8
COc1ccc(C2CC(C(F)(F)F)n3nc(C(=O)Nc4cccc(O)c4)cc3N2)cc1 (centres undefined)	5.8*	14	0	2	0	12
O=C(Nc1onc2c1CCC2)c1ccc2ccccc2c1	0	-9	0	-26	nt	nt
Cc1cc(C)c(NC(=O)CSc2nc(C)cc(=O)[nH]2)c([N+](=O)[O-])c1	8.2*	-1	0	-11	-1	-11
Cc1n[nH]c(C)c1CCC(=O)O	4.9*	-1	0	0	-1	-3
Cc1nn(-c2cccc(Cl)c2)c2c1C(c1ccccc1Cl)C(C#N)=C(N)O2 (centres undefined)	5.5*	10	0	2	0	3
CCc1ccc2nc(N3CCC(C(=O)NCCCN4CCOCC4)CC3)sc2c1	-1	-25	0	-6	nt	nt
CCN(CC)C(=O)COc1cc2oc(=O)c(CC(=O)OC)c(C)c2cc1Cl	7.1*	4	0	-4	0	-2
Cc1csc(SCC(=O)Nc2ccccn2)n1	6.2*	2	0	-3	-1	-12
SMILES	GPR151 ag	MITF inh	FBW7 activator	TEAD-YAP inh	GPR151 conf act	GPR119 counter
COCCCNC(=O)NC(CCC(C)C)c1c(-n2cccc2)sc2c1CCN(C)C2 (centres undefined)	8.2*	-2	0	10	0	-5
Cc1cc(C)n(CCNc2nncc(-c3ccc4c(c3)OCO4)n2)n1	0	2	0	28	nt	nt
COc1cccc(CN2CCN(Cc3ccc(F)cc3)C(CCO)C2)c1OC (centres undefined)	0	11	0	10	nt	nt
COc1ccc(CN(C)CC(=O)Nc2ccc(C(N)=O)cc2)c(OC)c1OC	5.0*	-5	0	1	1	12
CCCSC1=C(C#N)C(c2ccc3c(c2)OCO3)CC(=O)N1 (centres undefined)	-1	1	0	-6	nt	nt
CCN(CCN(C)C)Cc1cc(OC)c(OC)cc1[N+](=O)[O-]	5.3*	24	0	-5	0	-6
COc1cc(C(=O)COC(=O)c2cccc(OC)c2OC)cc(OC)c1OC	0	14	1	2	nt	nt
Cc1nc2ccccn2c1-c1nnco1	1	-14	0	-2	nt	nt
COc1ccc(NC(=S)N(CCCN2CCCCC2)Cc2ccco2)cc1Cl	1	10	0	-1	nt	nt
CSc1nnc(-c2ccco2)n1-c1ccccc1	5.1*	3	0	-3	1	13
Cc1ccc(C)n1-c1ccc(Cl)cc1C(=O)O	7.7*	70*	-1	8	-1	-9
Cn1c(N)c(S(=O)(=O)Nc2cccc(Cl)c2)c(=O)n(C)c1=O	7.7*	3	0	-2	0	0
Cc1ccc2c(c1)cc(CN(Cc1cccs1)C(=O)C1CC1)c1nnnn12	5.4*	17	1	-3	0	4
CCc1ccc(-c2nc(=S)[nH][nH]2)cc1	7.6*	-1	0	-21	1	6
N#C/C(=C\c1nn(CCO)c(N)c1C#N)c1ccco1	0	46	0	-5	nt	nt
CC(C)(C)OC(=O)NCC(=O)NC(Cc1ccc(OCc2ccccc2)cc1)C(N)=O (centres undefined)	5.1*	-1	0	-7	2	10
Cn1c(N)c(S(=O)(=O)N2CCN(c3ccccc3Cl)CC2)c(=O)n(C)c1=O	26*	7	0	-9	1	3
COc1ccc(NC(=O)Cn2c(-n3nc(C)cc3C)nc(C)cc2=O)cc1	-1	0	-1	-11	nt	nt
CCOc1ccc(NC(=O)COc2ccccc2Br)cc1	5.0*	-2	0	-7	0	9
CCOc1cc(C2C(C(=O)OCCc3ccccc3)=C(C)NC3=C2C(=O)CC(c2ccccc2)C3)ccc1O (centres undefined)	0	-9	0	2	nt	nt
O=C(NC1=Nc2cccc3cccc1c23)c1ccc([N+](=O)[O-])cc1	5.5*	7	0	2	0	-12
COc1cc(C(=O)OCC2CC(c3ccccc3)=NO2)cc(OC)c1OC (centres undefined)	5.4*	3	0	3	-1	-10
Cc1ccccc1N(CC(=O)NC1CCCCC1)S(C)(=O)=O	0	3	0	-1	nt	nt
CCOCC(=O)Nc1cc([N+](=O)[O-])ccc1OC	1	8	0	4	nt	nt
O=C(OCCN1CCOCC1)c1cccc(Br)c1	8.3*	-3	0	-28	-1	-12

Assay outcomes deposited in PubChem BioAssay by The Scripps Research Institute Molecular Screening Center.
